Laboratory results as given in ChEMBL document CHEMBL3433997, “St. Jude Leishmania screening dataset” (2016).

Columns and labels:
Type in all cases: functional
[1] = target: Solute carrier family 2, facilitated glucose transporter member 1 (Homo sapiens) (UniProt P11166); assay: ST_JUDE_LEISH: Cytotoxicity at 2uM final concentration against transgenic Leishmania Mexicana promastigotes LmGLUT1 that are glucose transport deficient and complemented with the human glucose transporter GLUT1. Activity is measured by DNA content using SYBR green in vitro
Chain of Solute carrier family 2, facilitated glucose transporter member 1 (Homo sapiens) (P11166 whole entry): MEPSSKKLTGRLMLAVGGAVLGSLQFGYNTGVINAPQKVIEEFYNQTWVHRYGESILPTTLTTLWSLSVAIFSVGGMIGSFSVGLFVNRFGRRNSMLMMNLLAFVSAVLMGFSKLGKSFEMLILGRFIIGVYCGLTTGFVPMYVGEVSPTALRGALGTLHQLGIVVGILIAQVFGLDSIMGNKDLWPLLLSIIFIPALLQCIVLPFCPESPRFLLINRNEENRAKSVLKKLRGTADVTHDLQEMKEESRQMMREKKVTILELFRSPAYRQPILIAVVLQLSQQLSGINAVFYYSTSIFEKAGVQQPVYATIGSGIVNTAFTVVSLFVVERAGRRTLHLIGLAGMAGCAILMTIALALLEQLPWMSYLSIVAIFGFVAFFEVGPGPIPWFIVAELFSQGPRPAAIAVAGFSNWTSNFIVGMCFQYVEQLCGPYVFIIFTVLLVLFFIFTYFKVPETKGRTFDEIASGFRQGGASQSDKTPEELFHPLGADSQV

[2] = target: Hexose transporter 1 (Plasmodium falciparum) (UniProt O97467); assay: ST_JUDE_LEISH: Cytotoxicity at 2uM final concentration against transgenic Leishmania Mexicana promastigotes LmPfHT that are glucose transport deficient and complemented with the Plasmodium falciparum hexose transporter. Activity is measured by DNA content using SYBR green in vitro
[3] = target: Glucose transporter (Leishmania mexicana) (UniProt O61059); assay: ST_JUDE_LEISH: Cytotoxicity at 2uM final concentration against transgenic Leishmania Mexicana promastigotes LmGT2 that are glucose transport deficient and complemented with the L. Mexicana glucose transporter 2. Activity is measured by DNA content using SYBR green in vitro

Row | SMILES | inhibition [1] | inhibition [2] | inhibition [3]
1 | C[C@@H](COc1ccc(-c2ccccc2)cc1)CON1C(N)=NC(N)=NC1(C)C | 69.6% | 76.5% | 50.3%
2 | O=C(Nc1ccc(Cl)c(Cl)c1)N1CCc2ccc(OCCCN3CCCCC3)cc2CC1 | 17.5% | 16.2% | 20.3%
3 | COc1cccc(C(=O)NCc2nnc(S)n2-c2ccc(Cl)c(Cl)c2)c1 | -0.13% | 0.68% | -0.3%
4 | CN1CCCN(Cc2cccc(-c3ccc(CNC(=O)c4cccc(Cl)c4)c(F)c3)c2)CC1 | 69.9% | 63.1% | 30.9%
5 | O=C(NCCN1CCCC1)c1ccc(-c2ccc(-c3nc4cc(C(F)(F)F)ccc4[nH]3)s2)cc1 | 3.7% | 2.28% | 3.38%
6 | O=C(NC1CCC(CCN2Cc3ccc(Br)cc3C2)CC1)c1cccc(-c2cccnc2)c1 (stereo unspecified) | 3.16% | 4.93% | -1.16%
7 | CCN(c1ccccc1)S(=O)(=O)c1ccc(OC)c(NC(=O)c2cccc(C(F)(F)F)c2)c1 | 10.4% | 7.45% | 7.82%
8 | O=[N+]([O-])c1ccc(N/C(=N\c2ccccc2Br)NCCOc2ccccc2)c(O)c1 | 0.7% | -0.42% | -2.35%
9 | Cc1cccc2nc(-c3cccc(-c4ccc(NC(=O)COc5ccccc5C(N)=O)cc4)c3)[nH]c12 | 4.4% | 4.11% | 5.02%
10 | CCCN(CCC)C(=O)c1cc(-c2cccc(C)c2)nc2ccccc12 | 2.62% | 0.69% | -1.61%
11 | O=C(NC1CCCc2ccccc21)[C@@H]1CCCN1C(=O)c1ccc(O)c(-c2cccc([N+](=O)[O-])c2)c1 (stereo partly specified) | 2.69% | 1.92% | 2.82%
12 | N#Cc1ccc(NC(=O)c2ccc(C(=O)NCCCCN3CCC(c4ccc5c(c4OCCOC4CCCCO4)CCCC5)CC3)cc2)cc1 (stereo unspecified) | 0.68% | 2.54% | 0.27%
13 | CCN1CCN(Cc2ccc3nc(-c4cc(C)n(Cc5cc(Cl)ccc5OCc5ccccc5)n4)[nH]c3c2)CC1 | 3.5% | 3.38% | -0.3%
14 | CCOC(=O)c1ccc(NC(=O)NCCCC2CCCN(CCCCCNC(=O)/C=C/c3ccc(Cl)c(Cl)c3)C2)cc1 (stereo unspecified) | 1.46% | 1.66% | 0.52%
15 | O=c1cc(NCCCNC2CCOc3c(Cl)cccc32)[nH]c2ccccc12 (stereo unspecified) | 0.96% | 1.67% | 2.03%
16 | Cc1ccc2cc(NC(=O)c3cccc(C(=O)Nc4ccc5nc(C)ccc5c4)n3)ccc2n1 | 15.1% | 12.2% | 11.6%
17 | CCOC(=O)c1c(CSc2ccccc2)oc2cc(CN(C)C)c(O)c(Cl)c12 | 1.18% | 0.44% | -0.41%
